# Screens from PubChem BioAssay.
# GLP-1R agonist: qHTS of GLP-1 Receptor Agonists; Glucagon-like peptide 1 receptor (Homo sapiens), P43220; HEK293 GLP-1R CRE-luciferase, luminescence, 4-6 h; cells express a hypersensitive GLP-1R form; Potency, µM (highest dose often 45.6 µM), without a hit: at the top dose activation, usual class: activators; 380,000 tested, 0.007% active; note: potency is the fitted concentration of half-maximal effect; % of control where 0% means no effect
# Target sequence (P43220 whole entry, looked up): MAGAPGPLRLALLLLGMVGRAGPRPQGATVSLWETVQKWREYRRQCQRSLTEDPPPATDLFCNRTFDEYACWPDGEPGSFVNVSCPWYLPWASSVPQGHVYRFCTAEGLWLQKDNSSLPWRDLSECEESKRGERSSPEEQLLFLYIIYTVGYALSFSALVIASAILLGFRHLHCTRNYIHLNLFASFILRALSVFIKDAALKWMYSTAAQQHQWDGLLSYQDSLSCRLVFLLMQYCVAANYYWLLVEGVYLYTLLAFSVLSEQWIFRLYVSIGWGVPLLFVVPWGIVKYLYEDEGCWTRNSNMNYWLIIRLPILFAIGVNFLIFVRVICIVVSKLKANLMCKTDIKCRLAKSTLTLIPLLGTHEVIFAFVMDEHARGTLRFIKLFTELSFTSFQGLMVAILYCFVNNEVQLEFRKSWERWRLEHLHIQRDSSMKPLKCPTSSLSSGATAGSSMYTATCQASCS
# GLS inh: qHTS for Inhibitors of Glutaminase (GLS). GLS enzymatic activity, qHTS titration. 410,000 tested, 0.21% active. Glutaminase kidney isoform, mitochondrial (Homo sapiens), O94925. Potency, µM (series often up to 45.5 µM), inactives show at the highest dose activity change, negative = inhibition, usual class: inhibitors; note: potency is the fitted concentration of half-maximal effect; % is set by controls: 0 for no effect and ±100 for the full control effect
#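 Two-point fluorescence kinetic (t0, 30 min RT) for hKGA; glutamate detected via glutamate oxidase–HRP–Amplex Red. Substrate: 1 mM L-glutamine solution; buffer 45 mM KH2PO4, pH 8.2.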
# GLP1R cytotox: qHTS of GLP-1 Receptor Inverse Agonists: Cytotox Screen | Potency, µM (titrated, usually from 38.3 µM), for inactives: at the top dose activity change, negative = inhibition, hits mostly inhibitors | AID 624418, 2012 | HEK293 cAMP-luciferase reporter cells, luminescence, 24 h | 410,000 tested, 0.13% active;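 note: loss of luciferase light is scored as toxicity; potency is the fitted concentration of half-maximal effect; % is set by controls: 0 for no effect and ±100 for the full control effect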
#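 Luminescence readout: signal drop marks cytotoxicity. Plated cells grew 12 h at 37 °C, 5% CO2, received 23 nL compound for 24 h, then got luciferase reagent, read after 12 min at RT.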
# hERG WT inh: qHTS for Inhibitors of KCHN2 3.1: Wildtype qHTS; U2OS, BacMam KCNH2, thallium flux FluxOr; active compounds read low; activity change, % at 1.84 µM; 340,000 tested, 0.37% active;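 active = maximum activity change below -70%; inconclusive = maximum activity change between -70% and -50%; inactive = maximum activity change above -50%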; note: % is set by controls: 0 for no effect and ±100 for the full control effect
#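 U2OS cells transduced with wild-type KCNH2 virus are loaded with FluxOr dye for 45 min, and thallium flux is measured in kinetic reads before and after stimulation buffer. Rate constants are normalized to DMSO controls.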
# KCNH2 3.1 inh: qHTS for Inhibitors of KCHN2 3.1: Mutant qHTS; U2OS KCNH2 3.1, thallium flux FluxOr; active compounds read low; activity change, % (tested at about 1.8 µM); 340,000 tested, 0.95% active;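 active = maximum activity change below -70%; inconclusive = maximum activity change from -70% to -50%; inactive = maximum activity change above -50%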;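 note: thallium influx rate constant from kinetic fluorescence after stimulation buffer; % is set by controls: 0 for no effect and ±100 for the full control effect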
#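 Thallium flux read-out: FluxOr dye with Red40 quencher in HBSS/HEPES, 45 min at RT. Rate constants from kinetic reads were normalized to positive and negative DMSO controls. Cells: U2OS virally expressing the 3.1 isoform.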
# GLP-1R inv ag: qHTS of GLP-1 Receptor Inverse Agonists (Inhibition Mode); Glucagon-like peptide 1 receptor (Homo sapiens), P43220; 410,000 tested, 1.6% active; HEK293 GLP-1R CRE-luciferase, luminescence, 24 h; GLP-1R form is constitutively active; AID 624417, 2012; Potency, µM (highest dose often 38.3 µM), for the others: at the top dose activity change, negative = inhibition, hits mostly inhibitors; note: potency is the fitted concentration of half-maximal effect; % is set by controls: 0 for no effect and ±100 for the full control effect; nearly all actives have a fitted effect of over 55% in size
#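 Luminescence readout: a drop in cAMP-driven luciferase signal flags inverse agonism at a constitutively active GLP-1R stably expressed in HEK293. Compound exposure lasted 24 hr at 37 deg C, 5% CO2.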
# Starred values were filed as active, the others as inactive; ? = inconclusive; . = no result shown; [ ] = dose if it differs, or a comment. A selection: hits, their analogues and other compounds. The true share with any hit is near 2.8%. Unless noted, calls come from the whole dose curve; as a rule, active = well fitted curve in the direction sought with a large enough effect; inconclusive = small, poorly fitted or top-dose-only effect, or another doubt; inactive = no such curve, though single readings can be large; an effect the other way counts as inactive or inconclusive.
SMILES,GLP-1R agonist,GLS inh,GLP1R cytotox,hERG WT inh,KCNH2 3.1 inh,GLP-1R inv ag
C[C@H]1CCC[C@]2(C)C[C@H]3OC(=O)C(CN4CCCCCC4)[C@H]3C=C12 (some centres not stated),-7%,6%,?,-10,14,11µM*
COc1ccc2c(c1)sc(N)[n+]2Cc1cc(C)cc2cccnc12,2%,10%,?,16,-77*,?
CC(C)C[C@H](NC(=O)c1nc[nH]c1C(=O)NCC(=O)OC(C)(C)C)C(=O)OCc1ccccc1,1%,2%,-6%,-6,-18,?
Cc1cc(C)c2nc(N(Cc3cccnc3)C(=O)c3ccc(S(=O)(=O)N(C)C)cc3)sc2c1,.,-3%,1%,.,.,-2%
Cc1ccc(C)c(-n2c(Cc3cccs3)n[nH]c2=S)c1,7%,-27%,?,-1,-3,-29%
CC(O)CNc1nc2c(c(=O)n(Cc3ccc(Cl)cc3)c(=O)n2C)n1C (configuration not stated),21%,11µM*,-10%,1,7,5%
c1ccc(CCCCN2C(Nc3ccccc3)=NC[C@@H]2Cc2ccccc2)cc1,2%,0%,-18%,-36,-104*,?
CN(C)c1ccc(/C=N/Nc2nc3ccccc3o2)cc1,0%,12%,-22%,32,-6,3.5µM*
Cc1ccccc1-c1nn(-c2ccc(F)cc2F)cc1CNCCCN(C)C,9%,10µM*,?,4,-1,?
O=C(CN1CCCCCC1)NN(Cc1ccccc1)c1ccccc1,0%,7%,-29%,-45,-95*,?
Cn1c(N)c(C(=O)CCl)c(=O)n(Cc2ccccc2)c1=O,0%,-8%,7%,-4,-116*,31%
COc1cccc(C(=O)NC2CC3CCCC(C2)N3CC(=O)Nc2ccccc2)c1 (configuration not stated),-1%,6.3µM*,-29%,35,-36,?
COC(=O)c1ccc(NC(=S)NC2CC3CCC2C3)cc1 (configuration not stated),-4%,-4%,?,-6,0,10µM*
Cc1ccc(NC(=O)C2CCCN(c3ncnc4c3nc3n4CCCCC3)C2)cc1F (configuration not stated),.,2%,3%,.,.,3.5µM*
CC1=C(C(=O)Nc2ccccc2Br)C2(CCC(C)CC2)OC1=O (configuration not stated),.,2%,-1%,.,.,-17%
Cc1cc(/C=N/NC(N)=S)c(C)n1-c1ccc(Br)cc1,-1%,-18%,?,-2,11,?
O=C1CC(SC(=Nc2ccccc2)Nc2ccccc2)C(=O)N1c1cccc(Cl)c1 (configuration not stated),-1%,-3%,?,4,-5,5µM*
CCCCN(CC)C(=O)Nc1ccc2c(c1)N(C)C(=O)c1ccccc1S2,.,-7%,7%,.,.,-26%
COc1ccccc1CNC(=O)CN1C(=O)CSc2ccc(S(=O)(=O)N3CCCCC3)cc21,10%,-12%,-7%,.,.,?
Cc1ccc(Cl)cc1N1CCN(C(=O)c2cnn(C)c2C2CCN(C(=O)OC(C)(C)C)CC2)CC1,.,0%,-20%,.,.,10µM*
O=C(Nc1ccn(CCCN2CCN(Cc3cccc4ccccc34)CC2)c(=O)n1)OCc1ccccc1,2%,-4%,-7%,-1,?,7.9µM*
Cc1ccc2occ(CC(=O)Nc3ccc(S(=O)(=O)N4CCCC(C)C4)cc3)c2c1 (configuration not stated),.,12%,0%,.,.,11µM*
CC(=O)Nc1ccc(OC(F)(F)C(F)F)c(NC(C)=O)c1,-3%,-1%,?,-1,10,-2%
Cc1ccc(-n2nc(C(=O)N3CCN(c4ccc(F)cc4)CC3)c(=O)n(C)c2=O)cc1,.,3%,-6%,.,.,-23%
